Screens deposited in PubChem by several laboratories.
Anthrax LF prot: blocks Bacillus anthracis lethal factor protease | inhibition, % at 10 µM | hit rate 0.12% among 360,000 | AID 588501 | multiplex microsphere protease cleavage assay, LF; also: plate controls were buffer without enzyme for full effect and enzyme alone for no effect
Target sequence (P15917 whole entry, looked up): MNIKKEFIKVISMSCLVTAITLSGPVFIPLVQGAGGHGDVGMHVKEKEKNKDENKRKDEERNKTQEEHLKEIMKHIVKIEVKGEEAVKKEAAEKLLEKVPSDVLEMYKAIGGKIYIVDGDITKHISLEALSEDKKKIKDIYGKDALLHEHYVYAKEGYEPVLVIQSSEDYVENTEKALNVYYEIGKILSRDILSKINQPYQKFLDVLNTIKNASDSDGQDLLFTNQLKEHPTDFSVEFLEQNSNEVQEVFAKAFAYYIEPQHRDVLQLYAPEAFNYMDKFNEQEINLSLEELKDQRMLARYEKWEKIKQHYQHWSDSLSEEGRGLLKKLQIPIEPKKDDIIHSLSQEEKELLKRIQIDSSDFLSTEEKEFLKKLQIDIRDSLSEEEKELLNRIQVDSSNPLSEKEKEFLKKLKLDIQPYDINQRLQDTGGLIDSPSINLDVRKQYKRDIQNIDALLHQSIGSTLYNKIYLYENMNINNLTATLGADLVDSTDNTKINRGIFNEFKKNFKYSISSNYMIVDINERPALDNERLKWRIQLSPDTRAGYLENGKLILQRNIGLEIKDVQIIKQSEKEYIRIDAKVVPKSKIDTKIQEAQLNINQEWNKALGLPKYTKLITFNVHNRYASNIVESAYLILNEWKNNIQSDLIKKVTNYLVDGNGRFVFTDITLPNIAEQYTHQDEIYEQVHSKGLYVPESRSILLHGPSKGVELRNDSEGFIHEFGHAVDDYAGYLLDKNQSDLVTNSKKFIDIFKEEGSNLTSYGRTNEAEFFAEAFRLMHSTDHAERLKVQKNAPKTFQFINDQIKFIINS
MazF activator: MazEF (E. coli) toxin RNase activation. hit rate 0.32% among 350,000. FAM/BHQ RNA-DNA oligo cleavage fluorescence, 5 h. P0AE70. activation, % at 20 µM. AID 504720; in the data active = activation above about 50%
BoNT F protease: BoNT F light chain protease inhibition; hit rate 0.22% among 360,000; Multiplex microsphere protease cleavage assay, flow cytometry; inhibition, % at 10 µM; in the data active = inhibition above about 35%, passing the limit was not always enough; inconclusive = no clear call, values can overlap the other calls; also: plate controls were buffer without enzyme for full effect and enzyme alone for no effect
BoNT A protease: BoNT A light chain protease inhibition | inhibition, % at 10 µM | multiplex microsphere protease substrate cleavage, flow cytometry | hit rate 0.17% among 360,000; also: plate controls were buffer without enzyme for full effect and enzyme alone for no effect
Autofluor counter: compound fluorescence in toxin protease inhibitor counterscreen. compound autofluorescence counterscreen, microsphere flow cytometry; active compounds read high. fluorescence intensity (test concentration not listed). hit rate 3.1% among 360,000. AID 624483; in the data active = fluorescence intensity above about 16000; inconclusive = no clear call, values can overlap the other calls
PfHsp40 yeast: restores yeast growth despite PfHsp40 toxicity. S. cerevisiae expressing PfHsp40, growth rescue, ATP luminescence. growth rescue, % at 12.5 µM. hit rate 0.68% among 340,000; in the data active = growth rescue above about 28%, passing the limit was not always enough; inconclusive = no clear call, values can overlap the other calls;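 also: yeast W303a lacking pdr1 and pdr3 grown in galactose medium; growth measured after three days at 30 °C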
* hit, by the source's call. Shown are actives, neighbours in structure and some others; about 4.3% of the full set was active somewhere. Rule as the data show it, unless noted: active = inhibition above about 30%; inconclusive = no clear call, values can overlap the other calls; inactive = below that.

For Cc1ccc2c(C)nc(Nc3nc(CSc4nnc(C)s4)cc(=O)[nH]3)nc2c1 the results were Anthrax LF prot -7, MazF activator 96*, BoNT F protease -4, BoNT A protease 0, Autofluor counter 11178 and PfHsp40 yeast 6.
Screening COc1ccc(C(=O)NCC(=O)OCC(=O)N2CC(C)CC(C)C2)cc1 (stereo not drawn) returned Anthrax LF prot 3, MazF activator -2, BoNT F protease -389, BoNT A protease -20, Autofluor counter 17297* and PfHsp40 yeast 0.
For Cc1ccc(S(=O)(=O)N2CCN(S(=O)(=O)c3ccccc3)C2)cc1 the results were Anthrax LF prot -5, MazF activator 0, BoNT F protease 4, BoNT A protease 3, Autofluor counter 21096* and PfHsp40 yeast -1.
Screening COc1ccccc1NC(=O)c1cc(S(=O)(=O)N2CCc3ccccc32)ccc1F returned Anthrax LF prot 0, MazF activator 6, BoNT F protease 2, BoNT A protease 1, Autofluor counter 5319 and PfHsp40 yeast -1.
`Cc1ccc(NC(=S)N2CCC(c3ccccc3)C2)c(Cl)c1` (stereo not drawn) gave Anthrax LF prot -6, MazF activator 3, BoNT F protease 2, BoNT A protease 1, Autofluor counter 4072 and PfHsp40 yeast 1.
Screening COc1ccc(NC(=O)c2cc(C)nn2-c2ccccc2)cc1 returned Anthrax LF prot -9, MazF activator 1, BoNT F protease -9, BoNT A protease -4, Autofluor counter 3925 and PfHsp40 yeast -1.
Screening CCOc1ccc(CCNC(=O)CN2C(=O)c3cccnc3Oc3ccc(Cl)cc32)cc1 returned Anthrax LF prot 0, MazF activator -22, BoNT F protease -4, BoNT A protease 1, Autofluor counter 5678 and PfHsp40 yeast -2.
`CC1CCc2sc(C(=O)NN=C3CCCC3)cc2C1` (stereo not drawn) gave Anthrax LF prot 0, MazF activator 4, BoNT F protease -11, BoNT A protease 0 and Autofluor counter 4668.
For Cc1onc(-c2ccccc2)c1C(=O)NCC(O)c1ccccc1 (stereo not drawn) the results were Anthrax LF prot 0, MazF activator -5, BoNT F protease 0, BoNT A protease 0, Autofluor counter 4375 and PfHsp40 yeast -1.
Cc1ccccc1C(=O)NC1CCN(CC(=O)Nc2nccs2)CC1 was read as Anthrax LF prot -1, MazF activator -2, BoNT F protease 0, BoNT A protease inconclusive, Autofluor counter 20345* and PfHsp40 yeast 1.
Screening COc1ccc(C(=O)c2ccc(Br)cc2)cc1 returned Anthrax LF prot 0, MazF activator 4, BoNT F protease 2, BoNT A protease 2, Autofluor counter 20227* and PfHsp40 yeast 0.
CCOc1ccc(S(=O)(=O)NC2CCCC2)cc1 was read as Anthrax LF prot -3, MazF activator -5, BoNT F protease -5, BoNT A protease 0, Autofluor counter 6143 and PfHsp40 yeast -1.
`CN1CCN(Cc2cc(C(C)(C)C)c(O)c(C(C)(C)C)c2)CC1` gave Anthrax LF prot 1, MazF activator 6, BoNT F protease -2, BoNT A protease 0, Autofluor counter 3903 and PfHsp40 yeast -1.
For CCSc1ccc(C(=O)Nc2ccc(Br)cn2)cc1[N+](=O)[O-] the results were Anthrax LF prot -6, MazF activator -2, BoNT F protease 12, BoNT A protease -6, Autofluor counter 19284* and PfHsp40 yeast 2.
Screening Clc1ccc2nc(SCc3nnc(-c4ccccc4)o3)[nH]c2c1 returned Anthrax LF prot 1, MazF activator 2, BoNT F protease -4, BoNT A protease inconclusive, Autofluor counter 23021* and PfHsp40 yeast 0.
For CC(C)CCNC(=O)c1cnn2c(C(F)(F)F)cc(-c3ccco3)nc12 the results were Anthrax LF prot -5, MazF activator -3, BoNT F protease 7, BoNT A protease 7, Autofluor counter 19781* and PfHsp40 yeast 1.
For CCOC(=O)C1CCCN(C(=O)Cc2c(C(=O)O)[nH]c3ccccc23)C1 (stereo not drawn) the results were Anthrax LF prot 0, MazF activator 4, BoNT F protease 1, BoNT A protease 0, Autofluor counter 23230* and PfHsp40 yeast 2.
Screening Cc1nn(CC(C)C)c(=S)[nH]c1=O returned Anthrax LF prot -1, MazF activator 1, BoNT F protease -6, BoNT A protease inconclusive, Autofluor counter 23998* and PfHsp40 yeast -1.
For CN(C)/C=C(/C(=O)c1ccc(Cl)cc1)S(=O)(=O)c1ccc(Cl)cc1 the results were Anthrax LF prot -1, MazF activator 10, BoNT F protease -5, BoNT A protease -1, Autofluor counter 16355* and PfHsp40 yeast 2.
CC1(C(=O)NS(=O)(=O)c2cccs2)CCN1C(=O)C1CC1 (stereo not drawn) was read as Anthrax LF prot -10, BoNT F protease -6, BoNT A protease 0 and Autofluor counter 2953.
For CCNC(=O)CN(c1ccc(CC)cc1)S(C)(=O)=O the results were Anthrax LF prot -2, MazF activator 12, BoNT F protease 0, BoNT A protease inconclusive, Autofluor counter 23318* and PfHsp40 yeast -1.
Screening CC(=O)N(C)c1ccc(NS(=O)(=O)Cc2ccccc2)cc1 returned Anthrax LF prot 0, MazF activator -12, BoNT F protease 1, BoNT A protease inconclusive, Autofluor counter 22151* and PfHsp40 yeast 2.
CC1=CC(C)(C)N2C(=O)C3(C(C#N)=C(N)OC4=C3C(=O)CCC4)c3c(C)c(C)cc1c32 (stereo not drawn) was read as Anthrax LF prot -2, MazF activator 8, BoNT F protease -6, BoNT A protease -4, Autofluor counter 17514* and PfHsp40 yeast 0.
`CCCN1C(=O)C(O)(c2c(C)[nH]c3ccccc23)c2ccccc21` (stereo not drawn) gave Anthrax LF prot 4, MazF activator -9, BoNT F protease -15, BoNT A protease -5, Autofluor counter 3980 and PfHsp40 yeast 0.
Screening Cc1cn(CC(=O)NCc2ccccc2)c(=O)[nH]c1=O returned Anthrax LF prot -1, MazF activator 1, BoNT F protease -4, BoNT A protease 0, Autofluor counter 3381 and PfHsp40 yeast -2.
For CCOc1ccc(C)cc1S(=O)(=O)N1CCCCC1 the results were Anthrax LF prot 0, MazF activator 0, BoNT F protease 0, BoNT A protease inconclusive, Autofluor counter 21517* and PfHsp40 yeast -1.
Screening COC(=O)c1cc(OC)c(OC)cc1NC(=S)N1CCN(C)CC1 returned Anthrax LF prot 1, MazF activator -1, BoNT F protease -4, BoNT A protease -1, Autofluor counter 10029 and PfHsp40 yeast -1.
Screening CCOC(=O)C(C)C1(O)c2ccccc2-c2ncccc21 (stereo not drawn) returned Anthrax LF prot -2, MazF activator -2, BoNT F protease -8, BoNT A protease inconclusive, Autofluor counter 23373* and PfHsp40 yeast -1.
`COC(=O)C1=C(C)OC(N)=C(C#N)C1c1cc(OC)c(OCC(N)=O)cc1Cl` (stereo not drawn) gave Anthrax LF prot 1, MazF activator -1, BoNT F protease -4, BoNT A protease inconclusive, Autofluor counter 23456* and PfHsp40 yeast -1.
